Experiment in all cases: glycan array binding signal (z-score within array); higher = stronger binding
Common to all, as to conditions: glycan notation: IUPAC condensed, linker removed

The target of test [1] is Fuc(a1-2)Gal(b1-3)GalNAc(b1-3)Gal. The method in brief: (§1)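 From the Consortium for Functional Glycomics database, 3228 arrays were curated, keeping only those whose protein sequence was available. Binding is given as a within-array Z-score averaged across arrays sharing a protein sequence and across linkers. Negative Z-scores can be read as non-binding.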
The target of test [2] is Fuc(a1-2)Gal(b1-3)[Fuc(a1-4)]GlcNAc(b1-3)[Fuc(a1-3)[Gal(b1-4)]GlcNAc(b1-6)]Gal(b1-4)Glc. The gist of the method:
as §1

In test [3] the target is Fuc(a1-2)[GalNAc(a1-3)]Gal(b1-3)GalNAc(b1-3)Gal(a1-4)Gal(b1-4)Glc. The gist of the method: as §1
Test [4] addresses Fuc(a1-2)[GalNAc(a1-3)]Gal(b1-4)[Fuc(a1-3)]GlcNAc. The gist of the method:
as §1

Test [5] has as its target Fuc(a1-3)[Gal(b1-4)]Glc6S. The method in brief: as §1
In test [6] the target is Fuc(a1-3)[Gal(b1-4)]GlcNAc(b1-6)GalNAc. The gist of the method: as §1
The target of test [7] is Gal(a1-3)Gal(b1-3)GlcNAc(b1-6)GalNAc. The gist of the method:
as §1

A further test concerns the target Gal(a1-3)Gal(b1-4)GlcNAc. The gist of the method: as §1
Test [8] deals with Gal(a1-3)Gal(b1-4)[Fuc(a1-3)]GlcNAc. The method in brief:
as §1

Another test deals with Gal(a1-3)GalNAc. The method in brief: as §1
Test [9] has as its target Gal(a1-3)[Gal(a1-4)]Gal(b1-4)GlcNAc. The gist of the method: as §1
The next test deals with Gal(a1-4)Gal(b1-4)Glc. The gist of the method:
as §1

The target in the next test is Gal(b1-3)Gal. The method in brief: as §1
Another test concerns the target Gal(b1-3)GalNAc(b1-3)Gal. The method in brief: as §1
Test [10] concerns the target Gal(b1-3)GalNAc(b1-4)Gal(b1-4)Glc. The gist of the method: as §1
For test [11], the target named is Gal(b1-3)GlcNAc(b1-2)Man(a1-3)[Gal(b1-3)GlcNAc(b1-2)Man(a1-6)]Man(b1-4)GlcNAc(b1-4)[Fuc(a1-6)]GlcNAc. The gist of the method: as §1
The target of test [12] is Gal(b1-3)[GlcNAc(b1-6)]GalNAc. The method in brief: as §1
Another test has as its target Gal(b1-4)GlcNAc. The method in brief:
as §1

For test [13], the target named is Gal(b1-4)GlcNAc(b1-2)Man(a1-3)[Gal(b1-4)GlcNAc(b1-2)Man(a1-6)][Gal(b1-4)GlcNAc(b1-4)]Man(b1-4)GlcNAc(b1-4)[Fuc(a1-6)]GlcNAc. The gist of the method: as §1
Test [14] addresses Gal(b1-4)GlcNAc(b1-2)Man(a1-6)Man(b1-4)GlcNAc(b1-4)GlcNAc. The gist of the method: as §1
The target in test [15] is Gal(b1-4)GlcNAc(b1-2)[Gal(b1-4)GlcNAc(b1-6)]Man(a1-6)[GlcNAc(b1-4)][Gal(b1-4)GlcNAc(b1-2)Man(a1-3)]Man(b1-4)GlcNAc(b1-4)GlcNAc. The method in brief:
as §1

The target in test [16] is Gal(b1-4)GlcNAc(b1-3)Gal(b1-4)GlcNAc(b1-3)Gal(b1-4)GlcNAc(b1-2)[Gal(b1-4)GlcNAc(b1-3)Gal(b1-4)GlcNAc(b1-3)Gal(b1-4)GlcNAc(b1-6)]Man(a1-6)[Gal(b1-4)GlcNAc(b1-3)Gal(b1-4)GlcNAc(b1-3)Gal(b1-4)GlcNAc(b1-2)Man(a1-3)]Man(b1-4)GlcNAc(b1-4)[Fuc(a1-6)]GlcNAc. The method in brief:
as §1

Test [17] concerns the target Gal(b1-4)GlcNAc(b1-3)[GlcNAc(b1-6)]Gal(b1-4)GlcNAc. The gist of the method:
as §1

Another test concerns the target Gal3S(b1-3)GalNAc. The gist of the method: as §1
Test [18] addresses Gal3S(b1-4)[Fuc(a1-3)]Glc6S. The gist of the method: as §1
The next test has as its target Gal4S6S(b1-4)GlcNAc. The method in brief:
as §1

The target of a further test is GalNAc(b1-3)Gal. The method in brief: as §1
Another test has as its target GalNAc(b1-4)GlcNAc. The gist of the method: as §1
Test [19] addresses GalNAc(b1-4)GlcNAc(b1-2)Man(a1-3)[GalNAc(b1-4)GlcNAc(b1-2)Man(a1-6)]Man(b1-4)GlcNAc(b1-4)GlcNAc. The method in brief: as §1
The next test deals with Glc(b1-6)Glc. The gist of the method:
as §1

Test [20] addresses Neu5Ac(a2-3)Gal(b1-4)[Fuc(a1-3)]GlcNAc(b1-3)GalNAc. The method in brief:
as §1

The target in test [21] is Neu5Ac(a2-3)Gal6S(b1-4)GlcNAc. The method in brief:
as §1

For test [22], the target named is Neu5Ac(a2-3)[GalNAc(b1-4)]Gal(b1-4)Glc. The method in brief: as §1
Test [23] addresses Neu5Ac(a2-6)Gal(b1-4)GlcNAc(b1-2)Man(a1-3)[GlcNAc(b1-2)Man(a1-6)]Man(b1-4)GlcNAc(b1-4)GlcNAc. The method in brief: as §1
The target of test [24] is Neu5Ac(a2-6)Gal(b1-4)GlcNAc(b1-2)Man(a1-6)[Gal(b1-4)GlcNAc(b1-2)Man(a1-3)]Man(b1-4)GlcNAc(b1-4)GlcNAc. The gist of the method: as §1
For test [25], the target named is Neu5Ac(a2-6)Gal(b1-4)GlcNAc(b1-3)Gal(b1-4)GlcNAc(b1-3)Gal(b1-4)GlcNAc(b1-2)Man(a1-3)[Neu5Ac(a2-6)Gal(b1-4)GlcNAc(b1-3)Gal(b1-4)GlcNAc(b1-3)Gal(b1-4)GlcNAc(b1-2)Man(a1-6)]GalNAc. The gist of the method: as §1
The target in test [26] is Neu5Ac(a2-6)Gal(b1-4)GlcNAc(b1-6)[Gal(b1-3)GlcNAc(b1-3)]Gal(b1-4)Glc. The method in brief: as §1
In test [27] the target is Neu5Ac(b2-6)Gal(b1-4)GlcNAc. The gist of the method: as §1
The target of test [28] is Neu5Gc(a2-3)Gal(b1-3)GlcNAc. The method in brief:
as §1

The next test deals with Neu5Gc(a2-3)Gal(b1-4)Glc. The gist of the method:
as §1

For test [29], the target named is Neu5Gc(a2-8)Neu5Ac(a2-3)Gal(b1-4)GlcNAc. The gist of the method: as §1
The target of test [30] is Neu5Gc(a2-8)Neu5Gc(a2-3)Gal(b1-4)GlcNAc(b1-3)Gal(b1-4)GlcNAc. The method in brief:
as §1

The entries come from a sample that favours the strongest signals as a whole.

B1: HFR-3 (Triticum aestivum) (protein)
chain: MKGLLLCALALAFAAVTTHAQLQSCPTRCGKQADGMECPNNLCCSKDGYCGLGVDYCSAGAGCQSGACYDNKICGAQANGTLCRNNHCCSSGGRCGYGREYCSNGCQGGPCWADLKCGHLDNGKLCPNNLCCSQYGYCGLGPEFCGTGCQNGACSTDKPCGNKANGAPCTNNYCCSQYGSCGLGKDYCGTGCQNGACN
For B1, the “glycan array binding signal (z-score)” value was -0.52 in test [1]; -0.893 in [2]; -1.32 in test [3]; -0.585 in test [4]; -1.23 in test [5]; -1.31 in test [6]. Also, the “glycan array binding signal (z-score)” value was -0.577 in [7]; 0.079 in the test with Gal(a1-3)Gal(b1-4)GlcNAc; -0.409 in test [8]; 2.1 with Gal(a1-3)GalNAc; 1.2 in test [9]; 2.12 in the test with Gal(a1-4)Gal(b1-4)Glc. The “glycan array binding signal (z-score)” value with Gal(b1-3)Gal is -0.289; with Gal(b1-3)GalNAc(b1-3)Gal, -0.312; in test [10] it was 2.24; in test [11], 0.089; in [12] it was -0.111; with Gal(b1-4)GlcNAc, -0.853. Also, the “glycan array binding signal (z-score)” value in test [13] is -0.212; in [14], -0.488; in test [15], 1.51; in test [16], 2.51; in test [17], -0.381; in the test with Gal3S(b1-3)GalNAc, 1.67. The “glycan array binding signal (z-score)” value is 6.1 in test [18]; 0.828 with Gal4S6S(b1-4)GlcNAc; 1.25 in the test with GalNAc(b1-3)Gal; 2.48 with GalNAc(b1-4)GlcNAc; 0.738 in test [19]; -0.1 in the test with Glc(b1-6)Glc.

B2: Clec2 (Mus musculus), Q9JL99 (protein)
chain: MQDEDGYITLNIKPRKQALSSAEPASSWWRVMALVLLISSMGLVVGLVALGIMSVTQQKYLLAEKENLSATLQQLAKKFCQELIRQSEIKTKSTFEHKCSPCATKWRYHGDSCYGFFRRNLTWEESKQYCTEQNATLVKTASQSTLDYIAERITSVRWIGLSRQNSKKDWMWEDSSVLRKNGINLSGNTEENMNCAYLHNGKIHPASCKERHYLICERNAGMTRVDQLL
As for B2, the “glycan array binding signal (z-score)” value in test [20] is 0.837; in test [21], 0.844; in test [22], -0.342; in test [23] it was -0.833; in test [24], -0.707; in test [25], 4.45. For the same molecule, the “glycan array binding signal (z-score)” value in test [26] was -0.654; in test [27], 0.023; in [28] it was -0.366; with Neu5Gc(a2-3)Gal(b1-4)Glc, -0.112; in test [29] it was -0.442; in [30], -0.34.
